# Screening data from PubChem BioAssay.
# Compounds with a hit are over-represented: about 19% of the library has one in this group of screens.
# IL-1B inflam inh: blocks inflammasome-driven IL-1 beta release. THP-1 LPS/ATP IL-1B secretion, AlphaLISA, 16 h; active compounds read low. activity change, % at 57.5 µM. 4.7% of 360,000 active. AID 743279; in the data active means activity change below about -50%; inconclusive means mostly about -30% to -49%
#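 Secreted IL-1B measured by AlphaLISA bead assay after 16 h compound exposure of THP-1 cells; compounds (final up to 57.5 uM) added 1 h before LPS (250 ng/mL) and ATP (1.25 mM) stimulation; lower signal means less secretion.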
# TDP1 cell CPT: growth inhibition of DT40 Tdp1-/-;hTDP1 cells with camptothecin (screen for TDP1 inhibitors); chicken DT40 Tdp1-/-;hTDP1 cells + 20 nM CPT, ATP luminescence, 48 h; Potency, µM (titrated, usually from 46.2 µM), for inactives: at the highest dose activity change, negative = growth inhibition, hits mostly inhibitors; 12% of 420,000 active; AID 686979; further: potency means the concentration at half of the fitted maximal effect; nearly all actives have a fitted effect of over 55% in size
#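 Chicken DT40 Tdp1-/- cells complemented with human TDP1, 400 cells/well, exposed to compounds plus 20 nM camptothecin for at least 48 h at 37 C; viability read as ATP content by CellTiter-Glo luminescence.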
# HT1080-NT tox: kills 2HG-producing HT-1080-NT fibrosarcoma cells | HT-1080-NT fibrosarcoma viability, CellTiter-Glo ATP luminescence, 48 h | Potency, µM (titrated, usually from 46.1 µM), inactives show top-dose activity, negative = less viability, most hits filed as cytotoxic | 1.6% of 360,000 active | AID 686970;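 further: NT is the 2HG producing partner of a matched IDH1 knockdown line; potency means the concentration at half of the fitted maximal effect; 0% = DMSO-treated cells and -100% = media-only wells without cells; nearly all actives have a fitted effect of over 55% in size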
#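 A 48-hour cytotoxicity screen used HT-1080-NT cells plated 2 hours before compound delivery. ATP-based CellTiter-Glo luminescence measured viability, normalized to DMSO and no-cell controls.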
# TDP1 cell noCPT: qHTS for Inhibitors of human tyrosyl-DNA phosphodiesterase 1 (TDP1): qHTS in cells in absence of CPT | DT40 Tdp1-/- hTDP1 cells, no CPT, ATP luminescence, 48 h | Potency, µM (titrated, usually from 46.2 µM), for the others: at the highest dose activity change, negative = growth inhibition, actives largely listed as inhibitors | 15% of 420,000 active; further: potency means the concentration at half of the fitted maximal effect; nearly all actives have a fitted effect of over 55% in size
#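 A cellular qHTS used chicken DT40 cells lacking endogenous Tdp1 but carrying stably transfected human TDP1. Compounds were applied without camptothecin, and cell growth kinetics were judged by ATP-dependent luminescence after ≥48 hr.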
# HT1080 IDH1KD tx: kills HT-1080 cells with IDH1 knockdown. HT-1080 IDH1 knockdown viability, ATP luminescence, 48 h. Potency, µM (titrated, usually from 46.1 µM), inactives show at the highest dose activity, negative = toxicity, usual class: cytotoxic. 2% of 360,000 active;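 further: potency means the concentration at half of the fitted maximal effect; 0% = DMSO wells and -100% = cell-free medium wells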
#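 % activity derives from luminescence (CellTiter-Glo), normalised to DMSO and no-cell wells. HT-1080-IDH1KD cells, 750/well, had 48 h compound exposure at 37 °C.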
# * marks the source's active call; other numbers are inactive results; ? = inconclusive; · = no result given; [ ] = dose if it differs, or a comment. Unless noted, the call rests on the fitted dose curve; in most records, active means well fitted curve in the direction sought with a large enough effect; inconclusive means small, poorly fitted or top-dose-only effect, or another doubt; inactive means no such curve, though single readings can be large; an effect the other way counts as inactive or inconclusive. Unless noted, on the % scale 0 is the no-effect control and ±100 the full control effect.
SMILES,IL-1B inflam inh,TDP1 cell CPT,HT1080-NT tox,TDP1 cell noCPT,HT1080 IDH1KD tx
O=C(CN1CCN(Cc2ccccc2)CC1)Nc1cccc(Cl)c1Cl,-18.8,?,2.6%,20.6µM*,3.3%
Cc1ccc(-c2cc(-c3ccco3)c3c(N)c(C(=O)NN)oc3n2)cc1,0.0,?,-2.7%,?,?
Cc1cccc(C)c1NC(=O)C(C)Sc1nnc(C)n1CC1CCCO1 (centres undefined),9.2,-21.2%,10.9%,-6.4%,5.6%
COC1CCCN(C(=O)c2ccc(OC3CCN(S(=O)(=O)N(C)C)CC3)cc2)C1 (centres undefined),2.2,-25.1%,1.8%,?,2.8%
CN(C)S(=O)(=O)c1cccc(C(=O)NCC(=O)NC2CCN(Cc3ccccc3)CC2)c1,19.2,-16.8%,16.9%,?,12.5%
CC(C)(C)[C@@H]1C=C(C(=O)N2CCN(Cc3ccccc3)CC2)O[C@H](OCc2ccc(CO)cc2)C1,-2.5,13µM*,-2.0%,?,-5.0%
Cc1ccc(OCCn2cc(C(=O)c3ccco3)c3ccccc32)cc1C,·,14.6µM*,·,18.4µM*,·
Fc1ccc(C2Nc3cccc4cccc(c34)N2)cc1,-18.2,?,-10.2%,?,-28.3%
COc1ccc(-c2csc(Nc3ncccc3C)n2)cc1OC,?,?,-3.1%,?,-11.7%
COc1ccccc1NC(=O)Nc1nc(C(N)CCc2ccccc2)cs1 (centres undefined),-29.0,?,23.1µM*,13µM*,?
Cc1ccc(S(=O)(=O)N2[C@@H](Cc3ccccc3)CO[C@H]2CC(=O)c2cccc3ccccc23)cc1,-14.6,?,-1.3%,?,3.1%
COc1ccccc1NS(=O)(=O)c1cccc(C(=O)NC2CCN(Cc3ccccc3)CC2)c1,?,?,?,23.1µM*,-6.7%
CCNC(=O)c1cc2c(c(-c3cccc(-c4ccccc4F)c3)n1)[C@@H](CCO)N(C(=O)CC)C2,-10.9,?,-5.7%,?,-8.0%
CC(NC(=O)CN(C)Cc1cccc(F)c1)c1ccccc1 (centres undefined),-19.3,-8.4%,7.3%,1.0%,18.4%
Cc1cc(C)n(-c2cc(C(C)(C)C)nc3c(-c4ccc(Cl)cc4)cnn23)n1,-2.3,11.2µM*,?,?,?
CCc1cccc(NC(=O)[C@@H]2CCCN2C2=NS(=O)(=O)c3ccccc32)c1,35.5,1.4%,3.0%,8.8%,5.1%
NNc1nc2sc3c(c2c(=O)n1Cc1ccccc1)CCC3,-5.3,-16.5%,-4.5%,-11.0%,-0.2%
CC(C)c1ccc(NC(=O)COC(=O)Cn2cnc3c2c(=O)n(C)c(=O)n3C)cc1,12.6,-1.0%,9.3%,-2.6%,11.0%
O=C(NNC(=S)Nc1ccccc1)c1cc(-c2cccnc2)nc2ccccc12,-7.2,-21.3%,4.6%,-14.4%,-5.8%
CCCN1C(=O)C(O)(CC(=O)c2ccc(OC)c(OC)c2)c2ccccc21 (centres undefined),·,?,·,16.4µM*,·
COc1ccc(C)cc1S(=O)(=O)N(CC(=O)Nc1ccc2c(c1)OCCO2)Cc1ccccc1,-6.7,10µM*,-2.6%,?,-27.6%
Cc1ccc(OCc2cc(C(=O)N(C)CCc3ccccn3)no2)cc1C,14.2,25.9µM*,-5.2%,?,-0.8%
CCN1C(=O)[C@H]2[C@@H](c3ccc(-c4ccc5c(c4)OCO5)cc3)N3CCC[C@@]3(C(=O)OC)[C@H]2C1=O,-26.0,?,5.8%,11.6µM*,0.5%
CN(CC(=O)Nc1cccc(F)c1)C(=O)c1cc([N+](=O)[O-])ccc1N1CCOCC1,-6.8,-9.7%,1.7%,-12.1%,11.8%
Cc1cccc(CN2CCc3c([nH]c4ccccc34)C2)c1,?,20.6µM*,-23.0%,18.4µM*,-24.9%
SMILES,IL-1B inflam inh,TDP1 cell CPT,HT1080-NT tox,TDP1 cell noCPT,HT1080 IDH1KD tx
C/C(=N\Nc1ccc(C)c(Cl)c1)c1cccnc1,1.1,-1.6%,2.1%,-1.2%,-0.3%
COc1ccc(/C=N/NC(=O)c2ccc(N(C)S(=O)(=O)c3ccccc3)cc2)cc1,-21.5,?,-1.6%,23.1µM*,-10.3%
O=C1CCSC2(C(=O)N(Cc3ccc(F)cc3)c3ccccc32)N1c1ccccc1 (centres undefined),·,7.31µM*,·,8.2µM*,·
Cc1onc(-c2ccccc2)c1C(=O)OCC(=O)N(C)c1ccccc1,10.0,-17.2%,-8.1%,-27.0%,-5.4%
CCSc1nc2c(c(=O)n(C)c(=O)n2C)n1Cc1ccc(Cl)cc1,0.0,20.6µM*,-1.8%,18.4µM*,0.1%
COc1ccccc1C(=O)NC1CCN(C(=S)NCCc2ccccc2)CC1,-77.2*,-4.0%,-2.0%,-27.8%,2.7%
Cc1oc2ncn(CC(C)C)c(=O)c2c1C(=O)N(Cc1ccccc1)C(C)C,·,-23.3%,·,?,·
CCN1C(=O)c2ccccc2S(=O)c2ccc(C(=O)N3CCN(c4cc(Cl)ccc4C)CC3)cc21 (centres undefined),·,?,·,23.1µM*,·
COc1cccc(-c2noc(CCCC(=O)N3CCOCC3)n2)c1,16.1,-1.7%,2.9%,-2.5%,-0.8%
O=C(c1ccco1)N1CCN(Cc2cccc3ccccc23)CC1,-23.6,8.2µM*,-25.2%,?,-24.8%
CC(C)(C)C(=O)c1cnc(Nc2ccccc2Cl)s1,?,-22.1%,-20.1%,-26.3%,-9.2%
COC(=O)CSCC(=O)Nc1nnc(-c2ccccc2C)s1,11.8,0.2%,1.6%,-18.8%,2.4%
COc1ccc(CN(C)CC(=O)Nc2c(C)cccc2C)c(OC)c1,-9.6,?,-5.8%,?,-7.8%
COc1ccc(OC)c(C(=O)NC(CC(N)=O)c2ccc(NCCOc3ccccc3)c([N+](=O)[O-])c2)c1 (centres undefined),-2.9,?,6.3%,?,0.2%
Cc1ccc(C(=O)N(C)Cc2ccc(N3CCOCC3)cc2)cc1S(=O)(=O)NCc1ccccc1,-19.9,?,-11.1%,-13.0%,-4.4%
O=C(Nc1ccc(Br)cn1)c1ccc2nccnc2c1,24.3,13µM*,-1.5%,18.4µM*,-4.3%
COc1cccc(CNC(=O)COC(=O)c2cc([N+](=O)[O-])ccc2N2CCCC2)c1,?,16.4µM*,-3.4%,23.1µM*,-6.8%
CCOC(=O)N1CCN(c2ncnc3scc(-c4ccccc4)c23)CC1,-1.2,14.6µM*,-3.1%,8.2µM*,-25.8%
O=C(NNC(=S)Nc1ccc(Cl)cc1)c1ccccc1,15.5,-52.0%,-16.3%,?,-2.0%
CCn1c(/C=C\c2ccccc2C)nc2ccccc2c1=O,-14.6,23.1µM*,-1.1%,13µM*,2.8%
Cc1ccc(NC(=O)CN2C(=O)S/C(=C/c3ccncc3)C2=O)cc1,-5.0,16.4µM*,-3.1%,?,-13.1%
CC(CNC(=O)CN1C(=O)NC2(CCOc3ccccc32)C1=O)c1ccccc1 (centres undefined),-2.1,14.6µM*,0.4%[9.24 µM],?,8.8%
